Measurements as given in PubChem BioAssay (NCATS).
Inconclusive results are not listed. The source made the active and inactive calls. Unless noted, the call rests on the fitted dose curve; in most records, active means well fitted curve in either direction with a large enough effect (not every such curve was filed as active); inconclusive means small, poorly fitted or top-dose-only effect, or another doubt; inactive means flat fitted curve, though single readings scatter.

How the values were obtained:
[1] = target: Lysosomal acid glucosylceramidase (Homo sapiens) (UniProt P04062); experiment: Glucocerebrosidase-p2 (AID 348; in the data active means potency below about 10 µM; further: potency means the concentration at half of the fitted maximal effect); details: purified GBA, blue fluorogenic substrate, 40 min
Lysosomal acid glucosylceramidase (Homo sapiens), sequence (P04062 whole entry, looked up): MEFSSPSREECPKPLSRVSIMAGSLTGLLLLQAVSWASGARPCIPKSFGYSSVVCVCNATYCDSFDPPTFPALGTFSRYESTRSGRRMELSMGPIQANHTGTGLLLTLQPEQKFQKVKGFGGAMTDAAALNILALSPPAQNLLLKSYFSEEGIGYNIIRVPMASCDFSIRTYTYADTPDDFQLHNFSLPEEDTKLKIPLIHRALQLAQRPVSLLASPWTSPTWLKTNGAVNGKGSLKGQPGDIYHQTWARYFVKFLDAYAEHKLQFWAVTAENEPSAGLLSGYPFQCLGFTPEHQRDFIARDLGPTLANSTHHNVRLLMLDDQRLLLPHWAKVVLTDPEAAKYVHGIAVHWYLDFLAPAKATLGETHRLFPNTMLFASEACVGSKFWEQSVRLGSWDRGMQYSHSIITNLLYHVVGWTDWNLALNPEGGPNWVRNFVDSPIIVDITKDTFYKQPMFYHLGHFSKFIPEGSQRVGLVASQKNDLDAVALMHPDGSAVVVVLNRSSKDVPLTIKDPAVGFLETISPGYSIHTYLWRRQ
Procedure, shortened: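 Normal human glucocerebrosidase (0.2 nM) with blue fluorogenic substrate (80 uM final) in citrate/phosphate pH 5.9 with 10mM sodium taurocholate, 0.01% tween-20; 40 min RT, NaOH/glycine stop; fluorescence Ex 365/Em 440; AC50 from a titration from 0.6 nM upwards.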

[2] = AP1 Signaling Pathway (AID 357); details: ME-180 AP-1-bla reporter, EGF-induced, beta-lactamase ratio, 5 h; at 7.69 µM (top of the series) unless noted;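 further: ME-180 reporter cells stimulated with EGF at its EC50 level; on the % scale 0 is the no-effect control and ±100 the full control effect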
Procedure, shortened: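 Modulation of EGF-driven AP-1 transcription was assessed with a beta-lactamase reporter in ME-180 cells. Compound and EC50 EGF were co-incubated 5 hours at 37 °C before 2.5-hour CCF4 loading at room temperature and dual-emission reading.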

[3] = NFAT Signaling Pathway (AID 444); details: Jurkat NFAT-bla M1, carbachol, beta-lactamase ratio, 5 h; at 7.69 µM (top of the series) unless noted;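 further: carbachol stimulus at about its EC50 of 1 µM final; on the % scale 0 is the no-effect control and ±100 the full control effect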
Procedure, shortened: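 Read-out: CCF4 FRET ratio (460 nm/530 nm) after 1 h RT dye loading, used for %activity and AC50 from titration series. Cells: Jurkat NFAT-β-lactamase/M1 line, treated with compound plus 1 uM carbachol for 5 h, 37 °C.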

[4] = Stat Signaling Pathway (AID 446); details: ME-180 SIE beta-lactamase reporter, IL-6 stimulated, 5 h; at 7.69 µM (top of the series) unless noted;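 further: ME-180 cervical cancer cells given 40 pM IL-6 alongside compound; SIE-controlled beta-lactamase reporter measured as 460/530 nm FRET emission ratio; on the % scale 0 is the no-effect control and ±100 the full control effect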
Procedure, shortened: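 FRET read-out (405 nm excitation, 460/530 nm emission) of a beta-lactamase reporter under a STAT-inducible element in ME-180 cervical carcinoma cells. Cells with compound receive 40 pM IL-6 for 5 h. Values are normalised to AC90 stimulation and AC90 JAK-inhibitor controls.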

[5] = target: Glucocorticoid receptor (Homo sapiens) (UniProt P04150); experiment: GR-EFC Redistribution (AID 451; calls by dose curve; further: potency means the concentration at half of the fitted maximal effect); details: CHO-K1 GR-EFC translocation, beta-gal luminescence, 2 h
Glucocorticoid receptor (Homo sapiens), sequence (P04150 whole entry, looked up, the tested form may be a part): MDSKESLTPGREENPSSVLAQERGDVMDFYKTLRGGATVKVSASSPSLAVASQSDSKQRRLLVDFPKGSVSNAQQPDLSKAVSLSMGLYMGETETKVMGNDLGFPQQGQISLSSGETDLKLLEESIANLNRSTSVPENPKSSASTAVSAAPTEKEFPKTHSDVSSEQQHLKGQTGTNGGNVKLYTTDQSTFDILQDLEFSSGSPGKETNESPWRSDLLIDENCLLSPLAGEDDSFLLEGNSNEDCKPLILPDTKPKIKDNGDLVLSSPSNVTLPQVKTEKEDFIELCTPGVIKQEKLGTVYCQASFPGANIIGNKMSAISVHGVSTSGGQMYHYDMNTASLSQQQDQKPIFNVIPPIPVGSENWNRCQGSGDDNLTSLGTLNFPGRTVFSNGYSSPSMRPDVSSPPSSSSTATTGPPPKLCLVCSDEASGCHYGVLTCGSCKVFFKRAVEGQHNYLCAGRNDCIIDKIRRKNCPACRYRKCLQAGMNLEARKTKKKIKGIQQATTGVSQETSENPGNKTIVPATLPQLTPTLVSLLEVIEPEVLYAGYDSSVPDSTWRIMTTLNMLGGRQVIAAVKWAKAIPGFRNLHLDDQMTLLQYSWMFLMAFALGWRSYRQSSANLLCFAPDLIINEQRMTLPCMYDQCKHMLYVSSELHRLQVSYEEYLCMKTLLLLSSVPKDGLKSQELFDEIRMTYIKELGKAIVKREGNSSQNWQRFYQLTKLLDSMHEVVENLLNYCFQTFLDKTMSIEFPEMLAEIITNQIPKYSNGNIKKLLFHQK
Procedure, shortened: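 Translocation of GR-ED fusion to nuclear EA restores b-gal, read by luminescence after 1 h room-temperature detection. Engineered CHO-K1 biosensor cells, 1,000/well, exposed 2 h at 37 C to titrations up to 46 uM final.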

[6] = target: Mitogen-activated protein kinase 10 (Mus musculus) (UniProt Q61831); experiment: JNK3 AlphaScreen Assay (AID 530); details: JNK3 lysate, c-Jun phosphorylation; series mostly up to 57.1 µM;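 further: kinase came from lysate of stimulated human HepG2 cells; signal reports phosphorylation of biotinylated GST-cJun 1-79 at Ser73 with 10 µM ATP; on the % scale 0 is the no-effect control and ±100 the full control effect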
Procedure, shortened: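 Kinase buffer: 20 mM Tris-HCl pH 7.6, 10 mM MgCl2, 1 mM DTT, 0.1 mM Na3VO4, 0.01% Tween-20; ATP 10 uM. Substrate biotin-GST-cJun(1-79), enzyme from activated HepG2 lysates. Detection by Ser73 phospho-antibody AlphaScreen.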

[7] = target: 3',5'-cyclic-AMP phosphodiesterase 4B (Homo sapiens) (UniProt Q07343); experiment: qHTS Assay for Inhibitors of PDE-IV (AID 607; active means well fitted activation curve with a large enough effect in the main read-out, with a control signal flat, not every such curve was filed as active; further: % of control where 0% means no effect); details: HEK293 ACTOne CNG channel cells, membrane potential fluorescence; series mostly up to 22.9 µM
3',5'-cyclic-AMP phosphodiesterase 4B (Homo sapiens), sequence (Q07343 whole entry, looked up): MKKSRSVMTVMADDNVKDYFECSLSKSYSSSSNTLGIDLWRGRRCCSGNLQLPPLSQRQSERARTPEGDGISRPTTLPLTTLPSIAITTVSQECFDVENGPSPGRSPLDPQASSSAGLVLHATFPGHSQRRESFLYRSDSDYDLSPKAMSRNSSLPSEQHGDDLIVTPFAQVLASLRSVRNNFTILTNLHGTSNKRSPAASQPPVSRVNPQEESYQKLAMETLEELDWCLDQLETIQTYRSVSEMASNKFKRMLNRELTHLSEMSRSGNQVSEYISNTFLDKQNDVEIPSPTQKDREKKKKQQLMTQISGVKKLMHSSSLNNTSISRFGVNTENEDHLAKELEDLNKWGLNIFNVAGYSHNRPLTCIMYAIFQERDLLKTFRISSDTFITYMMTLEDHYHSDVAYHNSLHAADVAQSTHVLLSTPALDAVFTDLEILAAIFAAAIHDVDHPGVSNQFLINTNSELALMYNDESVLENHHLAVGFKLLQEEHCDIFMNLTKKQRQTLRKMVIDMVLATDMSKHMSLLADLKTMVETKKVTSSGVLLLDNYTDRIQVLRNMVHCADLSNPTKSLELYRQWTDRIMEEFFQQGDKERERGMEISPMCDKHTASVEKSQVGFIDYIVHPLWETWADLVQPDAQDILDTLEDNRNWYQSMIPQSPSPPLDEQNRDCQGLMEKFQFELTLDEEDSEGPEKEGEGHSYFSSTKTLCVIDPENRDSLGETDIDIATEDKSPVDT
Procedure, shortened: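 Cell-based read-out of cAMP via a modified cyclic nucleotide-gated channel and membrane potential dye (535/590 nm) in HEK293 cells expressing PDE4 endogenously. Compounds tested up to 22.9 uM final; 100 uM RO 20-1724 reference.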

[8] = Primary qHTS for small molecule stabilizers of the endoplasmic reticulum resident proteome: Secreted ER Calcium Modulated Protein (SERCaMP) assay (AID 1508630; active means well fitted curve in the direction sought with a large enough effect; an effect the other way counts as inactive or inconclusive; further: on the % scale 0 is the no-effect control and ±100 the full control effect); details: SH-SY5Y GLuc-SERCaMP (Gaussia luciferase released on ER calcium loss) secretion, thapsigargin, luminescence; series mostly up to 38.4 µM
Procedure, shortened: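 The SH-SY5Y reporter protocol was run at 3 concentrations up to 38.3 uM (primary) or 11 concentrations (follow-up): 16 h compound, 100 nM thapsigargin for 4 h, then extracellular luciferase luminescence.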

[9] = target: Cytochrome P450 3A4 (Homo sapiens) (UniProt P08684); experiment: qHTS Assay for Inhibitors and Substrates of Cytochrome P450 3A4 (AID 884; active means well fitted curve in the direction sought with a large enough effect; an effect the other way counts as inactive or inconclusive; further: on the % scale 0 is the no-effect control and ±100 the full control effect; nearly all actives have a fitted effect of over 50% in size); details: recombinant CYP3A4, Luciferin-PPXE luminescence; series mostly up to 57.1 µM
Cytochrome P450 3A4 (Homo sapiens), sequence (P08684 whole entry, looked up): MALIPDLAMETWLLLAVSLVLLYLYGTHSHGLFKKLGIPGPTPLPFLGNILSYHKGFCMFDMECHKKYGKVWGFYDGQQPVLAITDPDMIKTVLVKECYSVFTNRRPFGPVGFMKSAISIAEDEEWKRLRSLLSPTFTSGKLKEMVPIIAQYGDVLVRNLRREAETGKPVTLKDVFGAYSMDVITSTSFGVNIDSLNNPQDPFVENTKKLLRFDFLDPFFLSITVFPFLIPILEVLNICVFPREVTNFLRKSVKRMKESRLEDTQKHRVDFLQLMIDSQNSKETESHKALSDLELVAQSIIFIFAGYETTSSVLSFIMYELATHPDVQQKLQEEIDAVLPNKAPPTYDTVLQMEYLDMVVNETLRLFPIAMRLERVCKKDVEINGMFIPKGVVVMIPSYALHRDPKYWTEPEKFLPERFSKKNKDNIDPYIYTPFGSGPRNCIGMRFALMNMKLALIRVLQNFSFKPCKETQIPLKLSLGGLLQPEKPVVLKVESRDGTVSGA
Procedure, shortened: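 Luminescent readout of luciferin produced by CYP3A4 (20 nM) dealkylation of Luciferin-PPXE, 25 uM (its KM). NADPH-driven reaction ran 60 min at RT after 10 min compound preincubation; data scaled to 57 uM ketoconazole as 100% inhibition.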

[10] = target: Cytochrome P450 3A4 (Homo sapiens) (UniProt P08684); experiment: qHTS Assay for Activators of Cytochrome P450 3A4 (AID 885; active means well fitted curve in the direction sought with a large enough effect; an effect the other way counts as inactive or inconclusive; further: nearly all actives have a fitted effect of over 65% in size; further: potency means the concentration at half of the fitted maximal effect); details: recombinant CYP3A4, Luciferin-PPXE luminescence, 60 min; series mostly up to 57.1 µM
Procedure, shortened: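 Luminescent readout of luciferin formed from 25 uM Luciferin-PPXE (KM level) by 20 nM CYP3A4 in 200 mM KPO4, with 60 min NADPH-driven reaction at room temperature after 10 min compound exposure. Ketoconazole (57 uM) defined 100% inhibition.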

[11] = qHTS Assay for Identification of Small Molecule Agonists for Hypoxia Response Element Signaling Pathway (AID 914; active means well fitted activation curve with a large enough effect in the signal ratio, with a control signal flat, not every such curve was filed as active; the % refers to the signal ratio; further: % of control where 0% means no effect); details: ME-180 (cervical carcinoma) HRE-bla reporter, beta-lactamase ratio, CoCl2, 17 h; activation: active compounds read high
Procedure, shortened: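 In Opti-MEM containing 0.5% dialyzed FBS and 10 mM HEPES, ME-180 HRE-bla cells received a compound titration and EC50 CoCl2. They were incubated 17 hours, then CCF4-loaded 2.5 hours at room temperature before ratio reading.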

[12] = target: Glucocorticoid receptor (Homo sapiens) (UniProt P04150); experiment: GR-GFP Redistribution (AID 450;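 active means compounds whose dose series gives a full or clear partial fitted curve of increased nuclear translocation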; further: potency means the concentration at half of the fitted maximal effect); details: U2OS GR-GFP nuclear translocation, laser cytometry, 2 h
[13] = Confirmation and Secondary Assay for Modulators of Hemoglobin Beta Chain Splicing at IVS2 654 locus (AID 910; active means well fitted curve in the direction sought with a large enough effect; an effect the other way counts as inactive or inconclusive;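 further: HeLa cells stably carrying EGFP split by mutant beta-globin IVS2-654 intron; per-well total GFP intensity by laser scanning cytometry after 2-day treatment; % of control where 0% means no effect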); details: HeLa EGFP-654 splicing reporter, GFP fluorescence, 48 h; series mostly up to 38.3 µM
Procedure, shortened: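 Readout: per-well total peak green fluorescence (488 nm ex, 500–520 nm em) from objects 5–250 µm, reflecting correct splicing of an EGFP-654 reporter. Compounds were applied for 2 days at 37 °C to overnight-plated HeLa EGFP-654 cells; controls were DMSO and 500 nM IVS2-654 PNA.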

[14] = Confirmation and Secondary Assay for Modulators of Hemoglobin Beta Chain Splicing at IVS2 705 locus (AID 930; active means well fitted curve in the direction sought with a large enough effect; an effect the other way counts as inactive or inconclusive;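 further: HeLa cells stably expressing the EGFP-705 splicing reporter; GFP fluorescence per well restored by corrected splicing of the IVS2-705 intron in EGFP; % of control where 0% means no effect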); details: HeLa EGFP-705 splicing reporter, GFP fluorescence, 48 h; series mostly up to 38.3 µM
Procedure, shortened: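 Per-well GFP, captured at 1 x 8 µm resolution with 488 nm excitation, served as the read-out for HeLa EGFP-705 cells incubated 2 days with test compound versus DMSO.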

[15] = target: Ubiquitin carboxyl-terminal hydrolase 1 (Homo sapiens) (UniProt O94782); experiment: Inhibitors of USP1/UAF1: Pilot qHTS (AID 504865; active means well fitted curve in the direction sought with a large enough effect; an effect the other way counts as inactive or inconclusive; further: potency means the concentration at half of the fitted maximal effect; nearly all actives have a fitted effect of over 35% in size); details: purified USP1/UAF1, Ub-rhodamine cleavage fluorescence; series mostly up to 54.9 µM
Ubiquitin carboxyl-terminal hydrolase 1 (Homo sapiens), sequence (O94782 whole entry, looked up): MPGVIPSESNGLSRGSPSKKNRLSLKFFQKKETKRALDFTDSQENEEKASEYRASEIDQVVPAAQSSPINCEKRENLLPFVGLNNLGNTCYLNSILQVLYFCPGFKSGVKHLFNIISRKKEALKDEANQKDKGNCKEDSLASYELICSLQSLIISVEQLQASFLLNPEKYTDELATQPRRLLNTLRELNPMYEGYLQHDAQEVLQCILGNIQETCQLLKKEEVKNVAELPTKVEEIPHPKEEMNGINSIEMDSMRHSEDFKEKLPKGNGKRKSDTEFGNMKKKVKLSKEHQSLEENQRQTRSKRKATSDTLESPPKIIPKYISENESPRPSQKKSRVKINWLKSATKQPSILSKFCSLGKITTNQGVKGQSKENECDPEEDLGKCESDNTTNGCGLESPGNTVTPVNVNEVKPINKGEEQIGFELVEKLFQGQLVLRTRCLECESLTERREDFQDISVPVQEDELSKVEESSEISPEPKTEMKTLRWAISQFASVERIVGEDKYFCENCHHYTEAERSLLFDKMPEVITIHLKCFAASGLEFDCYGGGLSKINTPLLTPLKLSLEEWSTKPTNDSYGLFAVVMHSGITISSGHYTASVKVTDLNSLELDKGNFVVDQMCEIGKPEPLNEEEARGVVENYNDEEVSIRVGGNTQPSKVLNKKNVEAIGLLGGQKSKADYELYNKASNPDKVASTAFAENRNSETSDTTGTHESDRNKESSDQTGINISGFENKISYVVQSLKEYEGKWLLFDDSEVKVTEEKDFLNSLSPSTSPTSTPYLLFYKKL
Procedure, shortened: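 USP1/UAF1 complex at 1 nM preincubated 15 min at room temperature with compound, then Ub-Rho substrate added at 150 nM final. Fluorescence (480/540 nm) read kinetically in 50 mM HEPES pH 7.8, 0.5 mM EDTA, 1 mM TCEP, 0.1 mg/ml BSA, 0.01% Tween-20.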

N#Cc1cccc(NC(=O)N2CC[C@@]3(CCCN(C(=O)c4csnn4)C3)C2)c1
inactive: Potency [1] > 11.4 µM | activity change, negative = inhibition [2] -20.4% | activity change, negative = inhibition [3] 10.2% | activity, negative = inhibition [4] -5.12% | Potency [5] > 46 µM | Potency [6] | Potency [7] | outcome [8]

O=C(c1cccc(F)c1)N1CCC2(CC1)CN(c1ccccc1)C2
active: Potency [10] 7.94 µM
inactive: Potency [1] > 11.4 µM | activity change, negative = inhibition [2] -0.575% | activity change, negative = inhibition [3] 6.14% | activity, negative = inhibition [4] -1.57% | Potency [5] > 46 µM | Potency [6] | Potency [7] | Potency [9] | outcome [8]

O=C(c1ccncc1)N1CCC2(CCCN(c3ccc(-c4ccccc4)cc3)C2)CC1
inactive: Potency [1] > 11.4 µM | activity change, negative = inhibition [2] -6.85% | activity change, negative = inhibition [3] 14.6% | activity, negative = inhibition [4] -6.26% | Potency [5] > 46 µM | Potency [6] | Potency [7] | outcome [8]

COCC(=O)N1CCC2(CCCN(c3ccccn3)C2)CC1
inactive: Potency [1] > 11.4 µM | activity change, negative = inhibition [2] 0.674% | activity change, negative = inhibition [3] -15.3% | activity, negative = inhibition [4] 11.7% | Potency [5] > 46 µM | Potency [6] | Potency [7] | outcome [8]

O=C(c1csnn1)N1CCC[C@@]2(CCN(c3cccc(-c4ccccc4)c3)C2)C1
inactive: Potency [1] > 11.4 µM | activity change, negative = inhibition [2] -28.1% | activity change, negative = inhibition [3] 12.1% | activity, negative = inhibition [4] 6.22% | Potency [5] > 46 µM | Potency [6] | Potency [7] | outcome [8]

COCC(=O)N1CCC2(CC1)CCN(c1ccc(-c3ccccc3)cc1)CC2
inactive: Potency [1] > 11.4 µM | activity change, negative = inhibition [2] -8.62% | activity change, negative = inhibition [3] 2.65% | activity, negative = inhibition [4] -21.1% | Potency [5] > 46 µM | Potency [6] | Potency [7] | Potency [9] | outcome [8]

N#Cc1ccc(CN2CC3(CCN(C(=O)c4csnn4)CC3)C2)cc1
inactive: Potency [1] > 11.4 µM | activity change, negative = inhibition [2] -0.499% | activity change, negative = inhibition [3] -22.3% | activity, negative = inhibition [4] 5.17% | Potency [5] > 46 µM | Potency [6] | Potency [7] | outcome [8]

COC(=O)N1CCC2(CCN(C(=O)Nc3ccc(OC)cc3)CC2)CC1
inactive: Potency [1] > 11.4 µM | activity change, negative = inhibition [2] -1.58% | activity change, negative = inhibition [3] -8.6% | activity, negative = inhibition [4] 3.42% | Potency [5] > 46 µM | Potency [6] | Potency [7] | outcome [8]

Cc1noc(C)c1C(=O)N1CCC2(CCCN(c3ncccn3)C2)CC1
inactive: Potency [1] > 11.4 µM | activity change, negative = inhibition [2] -6.23% | activity change, negative = inhibition [3] 7.66% | activity, negative = inhibition [4] -4.43% | Potency [5] > 46 µM | Potency [6] | Potency [7] | outcome [8]

O=C(Nc1ccccc1)N1CCC2(CCNCC2)CC1
inactive: Potency [1] > 11.4 µM | activity change, negative = inhibition [2] -1.92% | activity change, negative = inhibition [3] -7.88% | activity, negative = inhibition [4] 10.8% | Potency [5] > 46 µM | Potency [6] | Potency [7] | outcome [8]

Cn1cccc1C(=O)N1CCC2(CCCN(Cc3nccs3)C2)CC1
inactive: Potency [1] > 11.4 µM | activity change, negative = inhibition [2] -3.56% | activity, negative = inhibition [4] -8.95% | Potency [5] > 46 µM | Potency [6] | Potency [7] | outcome [8]

CC(=O)N1CCC2(CC1)CCN(c1ccccc1)CC2
inactive: Potency [1] > 11.4 µM | activity change, negative = inhibition [2] 16.1% | activity change, negative = inhibition [3] -0.227% | activity, negative = inhibition [4] 2.99% | Potency [5] > 46 µM | Potency [6] | Potency [7] | activation [11] -2.78% | outcome [8]

O=c1c(CCc2ccccc2)nc2cnc(Nc3ccccc3)nc2n1Cc1cccs1
inactive: Potency [1] > 11.4 µM | activity change, negative = inhibition [2] -26.7% | activity, negative = inhibition [4] -23.5% | Potency [12] > 9.22 µM | Potency [5] > 46 µM | Potency [6] | Potency [7] | outcome [8]

COC(=O)N1CCC2(CCCN(c3ncccn3)C2)CC1
inactive: Potency [1] > 11.4 µM | activity change, negative = inhibition [2] -15% | activity change, negative = inhibition [3] 6.41% | activity, negative = inhibition [4] 1.72% | Potency [5] > 46 µM | Potency [6] | Potency [7] | activation [11] 12.6% | outcome [8]

Cc1cccc(CNc2cc(-c3ccccc3C)ncn2)c1
active: Potency [15] 44.7 µM
inactive: Potency [1] > 11.4 µM | activity change, negative = inhibition [2] 13.4% | activity, negative = inhibition [4] -8.32% | Potency [12] > 46 µM | Potency [5] > 46 µM | Potency [6] | Potency [13] | activation [11] 16.7% | outcome [14] | outcome [8]

CCNc1ncc2nc(-c3cccs3)c(=O)n(-c3ccc(OC)cc3)c2n1
inactive: Potency [1] > 11.4 µM | activity change, negative = inhibition [2] -0.164% | activity change, negative = inhibition [3] -15.9% | Potency [12] > 9.22 µM | Potency [5] > 46 µM | Potency [6] | outcome [8]

COc1ccc(NC(=O)N2CC[C@@]3(CCCN(C(=O)c4cccc(F)c4)C3)C2)cc1
inactive: Potency [1] > 11.4 µM | activity change, negative = inhibition [2] -11.4% | activity change, negative = inhibition [3] 6.04% | activity, negative = inhibition [4] -0.331% | Potency [5] > 46 µM | Potency [6] | Potency [7] | Potency [10] | outcome [8]
